Results on eight compounds are retold here after PubChem BioAssay (NCI).

A short description of the assay: NCI Yeast Anticancer Drug Screen. Data for the wt2 strain (AID 169).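 Further: 0% = growth of vehicle-treated yeast cultures.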 The conditions noted are these: S. cerevisiae wt2 strain growth inhibition, stronger effect = higher value. On the procedure:
Growth inhibition of yeast strains with defined genetic alterations is measured as a screen for potential anti-cancer activity. Selected strains with alterations in DNA damage repair or cell cycle control were exposed to compounds and growth inhibition was measured relative to vehicle treated controls. The strain used in this assay is wt2

Structures are written as SMILES. About 79,000 compounds went through this panel and 15% of them were active in at least one assay; those are over-represented in the sample as a whole. Unmarked numbers belong to inactive results. Active and inactive are the calls of the source. No stated cut-off is given here; in the data, active means growth inhibition above about 70%; inactive means the rest.

Consider `Cc1cccc[c]1[Sn]([Cl])([S]/C(C#N)=N/N=C/c1ccc(N(C)C)cc1)[c]1ccccc1C`, for which the growth inhibition reads like this: (at 1.2 µM) -1%; (at 3.7 µM) -2%; (at 11.0 µM) -6%; (at 33.0 µM) 32%; (at 100.0 µM) 89% (active).
For `CCC1SC(=S)N(c2ccc(Cl)cc2)C1=O` (stereo not given) the same measures were -5%, 1%, 20%, 65% and 92% (active).
For `Cc1ccc2oc(-c3cccc(N)c3)nc2c1` the same measures were -3%, -2%, -2%, 1% and 11%.
Consider `O=S(=O)(O)CC[S][Sn]([S]CCS(=O)(=O)O)([c]1ccccc1)[c]1ccccc1`, for which the growth inhibition is -34% (at 1.2 µM); 8% (at 3.7 µM); 89% (active) (at 11.0 µM); 98% (active) (at 33.0 µM); 97% (active) (at 100.0 µM).
For `COc1ccc(C(=O)NCCN(C)C)c2nc3ccccc3cc12` the same measures were -16%, -8%, -15%, -8% and 90% (active).
For `Cc1ccc(C(C)C)c(C(=C2C=CC(=[N+](C)C)C=C2)c2c(C(C)C)ccc(C)c2O)c1O`, the growth inhibition by setting is: (at 1.2 µM) 1%; (at 3.7 µM) -1%; (at 11.0 µM) 97% (active); (at 33.0 µM) 94% (active); (at 100.0 µM) 83% (active).
For `COc1cc(C(C)(C)C)cc(OC)c1C(O)(c1c(OC)cc(C(C)(C)C)cc1OC)c1c(OC)cc(C(C)(C)C)cc1OC` the same measures were -17%, 15%, 92% (active), 94% (active) and 82% (active).
Take `CCOC(=O)/C=C1\CCCn2c1ncc(C(=O)OCC)c2=O`: the growth inhibition reads like this: (at 1.2 µM) 1%; (at 3.7 µM) 2%; (at 11.0 µM) 4%; (at 33.0 µM) 11%; (at 100.0 µM) 28%.
